Calls of active or inactive are those of the source. How the source made its calls: active means hit-call score of the fitted dose curve at least 0.9, where 1 is the maximum; inactive means score below 0.9.
Legend:
[1] = target: CCAAT/enhancer-binding protein beta (Homo sapiens) (UniProt P17676); experiment: ATG_C_EBP_CIS: Attagene CIS-FACTORIAL HepG2 Assay for human CCAAT/Enhancer Binding Protein (C/EBP) beta (AID 2282927); conditions: HepG2 Attagene cis-factorial transcription factor reporter; actives raise or lower the signal
CCAAT/enhancer-binding protein beta (Homo sapiens), sequence (P17676 whole entry, looked up, the tested form may be a part): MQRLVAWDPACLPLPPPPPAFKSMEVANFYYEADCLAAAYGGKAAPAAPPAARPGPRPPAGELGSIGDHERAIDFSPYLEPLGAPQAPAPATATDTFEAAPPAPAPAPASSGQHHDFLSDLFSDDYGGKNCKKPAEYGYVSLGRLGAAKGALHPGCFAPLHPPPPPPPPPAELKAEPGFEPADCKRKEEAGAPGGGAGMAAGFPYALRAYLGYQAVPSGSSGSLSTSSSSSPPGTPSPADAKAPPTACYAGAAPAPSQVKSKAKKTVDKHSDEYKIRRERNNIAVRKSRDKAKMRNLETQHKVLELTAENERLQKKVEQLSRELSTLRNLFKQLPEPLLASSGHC
Summary of the method: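 Chemical-treated HepG2 cells (24 h) bearing cis-regulated reporter constructs were processed for total RNA, then reverse transcription, PCR amplification, fluorescent primer extension and fragment analysis; gain- and loss-of-signal were fitted against DMSO.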

[2] = ATG_CMV_CIS: Attagene CIS-FACTORIAL HepG2 Assay for human CMV (Internal Marker) (AID 2282928); conditions: HepG2 CMV promoter reporter, transcription factor profiling; actives raise or lower the signal;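 further: endpoint acts as a background internal control marker rather than a target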
Summary of the method: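 24 h chemical treatment, HepG2 with transient multi-reporter transfection; RNA → oligo(dT) RT → PCR → 6-FAM extension → HpaI digest → CE fluorescence. Bidirectional fit, DMSO negative control.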

[3] = ATG_DR4_LXR_CIS: Attagene CIS-FACTORIAL HepG2 Assay for human Liver X Receptor (LXR), DR4 submotif (AID 2282929); conditions: HepG2 Attagene DR4 cis-reporter, mRNA transcription; AC50: actives raise or lower the signal unless noted; outcome: actives raise or lower the signal unless noted
Summary of the method: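 Measures endogenous transcription factor activity via a DR4-driven reporter transcript in human HepG2 cells. Compounds incubated 24 h; mRNA quantified by RT-PCR and capillary electrophoresis, analysed as gain or loss of signal versus DMSO.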

[4] = ATG_AP_1_CIS: Attagene CIS-FACTORIAL HepG2 Assay for human Activator Protein 1 (AP-1) (AID 2282931); conditions: HepG2 Attagene cis-factorial AP-1 reporter mRNA; actives raise or lower the signal
Summary of the method: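 Bidirectional concentration-response fitting against DMSO controls. Underlying signal: reporter mRNA from cis-promoter constructs in transiently transfected HepG2, measured after 24 h by RT-PCR and capillary electrophoresis.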

[5] = ATG_AP_2_CIS: Attagene CIS-FACTORIAL HepG2 Assay for human Activator Protein 2 (AP-2) (AID 2282932); conditions: HepG2 AP-2 cis-reporter, Attagene transcription factor profiling; AC50: actives raise or lower the signal unless noted; outcome: actives raise or lower the signal unless noted
Summary of the method: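 Cells (HepG2) transfected with promoter-driven reporter constructs, treated 24 h. Total RNA reverse-transcribed, reporter cDNA PCR-amplified, FAM-labelled by primer extension, digested, resolved by capillary electrophoresis. Activity fitted both directions versus DMSO.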

[6] = ATG_BRE_CIS: Attagene CIS-FACTORIAL HepG2 Assay for human Bone Morphogenetic Protein (BMP) Response Element (BRE) (AID 2282933); conditions: HepG2 BMP response element reporter, Attagene transcription factor profiling; actives raise or lower the signal
Summary of the method: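 After a 24 h chemical treatment, transiently transfected HepG2 cells were lysed for RNA; reporter transcripts were quantified by fluorescent RT-PCR and capillary electrophoresis, normalised to DMSO.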

[7] = target: Retinoic acid receptor alpha (Homo sapiens) (UniProt P10276); experiment: ATG_DR5_RAR_CIS: Attagene CIS-FACTORIAL HepG2 Assay for human Retinoic Acid Receptor Alpha (RARE), DR5 submotif (AID 2282934); conditions: HepG2 Attagene cis-factorial RARE DR5 reporter, mRNA; actives raise or lower the signal;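 on AC50: reporter responds to endogenous RAR alpha beta and gamma in HepG2 not RARA alone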
Retinoic acid receptor alpha (Homo sapiens), sequence (P10276 whole entry, looked up): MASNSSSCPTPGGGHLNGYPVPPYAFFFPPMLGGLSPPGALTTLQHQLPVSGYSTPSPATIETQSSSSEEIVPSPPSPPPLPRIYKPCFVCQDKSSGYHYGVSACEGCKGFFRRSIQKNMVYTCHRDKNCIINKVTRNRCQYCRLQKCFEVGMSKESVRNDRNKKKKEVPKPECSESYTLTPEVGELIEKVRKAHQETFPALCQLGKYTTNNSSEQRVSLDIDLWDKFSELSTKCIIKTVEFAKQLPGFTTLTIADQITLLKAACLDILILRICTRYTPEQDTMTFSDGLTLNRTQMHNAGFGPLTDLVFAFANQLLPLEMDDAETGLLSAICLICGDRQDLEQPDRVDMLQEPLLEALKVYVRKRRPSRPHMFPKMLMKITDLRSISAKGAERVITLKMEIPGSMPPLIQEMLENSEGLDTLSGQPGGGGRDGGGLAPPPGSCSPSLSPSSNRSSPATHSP
Summary of the method: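 Transfected HepG2 reporter cells are exposed to chemicals for 24 h. Then RNA is extracted and the DR5 element reporter transcript is measured by RT-PCR and capillary electrophoresis, with bidirectional curve fitting relative to DMSO.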

[8] = target: Transcription factor E2F1 (Homo sapiens) (UniProt Q01094); experiment: ATG_E2F_CIS: Attagene CIS-FACTORIAL HepG2 Assay for human E2F Transcription Factor 1 (AID 2282935); conditions: HepG2 Attagene cis-reporter, E2F reporter RNA transcripts; actives raise or lower the signal
Transcription factor E2F1 (Homo sapiens), sequence (Q01094 whole entry, looked up): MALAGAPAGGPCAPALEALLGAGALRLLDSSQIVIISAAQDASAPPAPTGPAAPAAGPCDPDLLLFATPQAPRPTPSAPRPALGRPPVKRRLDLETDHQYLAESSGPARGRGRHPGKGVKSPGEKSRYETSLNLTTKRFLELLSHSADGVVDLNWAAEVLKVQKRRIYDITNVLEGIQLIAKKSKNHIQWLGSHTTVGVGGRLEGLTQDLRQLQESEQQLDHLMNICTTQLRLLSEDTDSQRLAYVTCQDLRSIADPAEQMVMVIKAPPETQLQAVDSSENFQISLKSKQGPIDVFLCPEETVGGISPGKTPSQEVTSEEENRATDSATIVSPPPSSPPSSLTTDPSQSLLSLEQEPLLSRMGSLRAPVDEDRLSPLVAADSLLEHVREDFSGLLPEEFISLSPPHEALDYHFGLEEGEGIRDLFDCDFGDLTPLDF
Summary of the method: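 First, HepG2 cells were transfected with reporter transcription units. Next, they were dosed for 24 h. Then RNA was isolated, converted to cDNA, PCR-amplified, FAM-labeled, HpaI-digested and analyzed by capillary electrophoresis.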

[9] = ATG_E_Box_CIS: Attagene CIS-FACTORIAL HepG2 Assay for human Enhancer Box (E-box) (AID 2282936); conditions: HepG2 E-box cis-reporter transcription, actives raise or lower the signal
Summary of the method: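 Endogenous transcription factor activity was sensed in human HepG2 liver cells through transfected cis-promoter reporter units. After 24 h of dosing, total RNA was reverse-transcribed and reporter cDNA resolved by capillary electrophoresis.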

[10] = ATG_M_61_CIS: Attagene CIS-FACTORIAL HepG2 Assay for M61 Transcription Factor (Internal Marker) (AID 2282937); conditions: HepG2 Attagene CIS-FACTORIAL M61 internal marker reporter; actives raise or lower the signal
Summary of the method: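 Fluorescence from labelled cDNA fragments, separated by capillary electrophoresis, quantifies reporter induction. HepG2 cells bearing transiently transfected cis-promoter MRTUs were incubated with test chemical for 24 h; DMSO defined baseline for gain/loss fitting.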

[11] = ATG_EGR_CIS: Attagene CIS-FACTORIAL HepG2 Assay for human Early Growth Response 1 (EGR1) (AID 2282938); conditions: HepG2 Attagene CIS-FACTORIAL EGR reporter mRNA; actives raise or lower the signal
Summary of the method: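 Cell-based multiplex transcription assay: HepG2 carrying transfected cis-element reporter units, 24 h chemical treatment. Fluorescence from capillary electrophoresis of RT-PCR products gives mRNA levels; fitting is bidirectional relative to DMSO.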

[12] = ATG_M_19_CIS: Attagene CIS-FACTORIAL HepG2 Assay for M19 Transcription Factor (Internal Marker) (AID 2282939); conditions: HepG2 Attagene CIS-FACTORIAL M19 internal marker reporter; actives raise or lower the signal
Summary of the method: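 In this multiplexed cell assay, transiently transfected HepG2 reporter units report endogenous transcription-factor activity; after 24 hours of treatment, labelled reporter cDNA fragments are quantified by capillary electrophoresis and fitted bidirectionally against DMSO.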

[13] = ATG_ERE_CIS: Attagene CIS-FACTORIAL HepG2 Assay for Estrogen Response Element (ERE) (AID 2282940); conditions: HepG2 ERE cis-reporter, Attagene RNA transcript; actives raise or lower the signal
Summary of the method: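 Measuring endogenous transcription factor output, the assay doses transfected HepG2 cells for 24 hours and quantifies reporter transcripts by fluorescent RT-PCR and capillary electrophoresis, with DMSO as baseline.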

[14] = ATG_Ets_CIS: Attagene CIS-FACTORIAL HepG2 Assay for human Erythroblast Transformation Specific (ETS) (AID 2282941); conditions: HepG2 ETS cis-reporter transcription; AC50: actives raise or lower the signal unless noted; outcome: actives raise or lower the signal unless noted
Summary of the method: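 Cis-regulated reporter mRNA induction in HepG2 (transient transfection), 24 h exposure, RT-PCR plus capillary electrophoresis detection; DMSO serves as negative control and baseline.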

[15] = target: Hepatocyte nuclear factor 3-beta (Homo sapiens) (UniProt Q9Y261); experiment: ATG_FoxA2_CIS: Attagene CIS-FACTORIAL HepG2 Assay for human Forkhead box A2 (FOXA2) (AID 2282942); conditions: HepG2 cis-reporter transcription factor activity, 24 h; actives raise or lower the signal
Hepatocyte nuclear factor 3-beta (Homo sapiens), sequence (Q9Y261 whole entry, looked up): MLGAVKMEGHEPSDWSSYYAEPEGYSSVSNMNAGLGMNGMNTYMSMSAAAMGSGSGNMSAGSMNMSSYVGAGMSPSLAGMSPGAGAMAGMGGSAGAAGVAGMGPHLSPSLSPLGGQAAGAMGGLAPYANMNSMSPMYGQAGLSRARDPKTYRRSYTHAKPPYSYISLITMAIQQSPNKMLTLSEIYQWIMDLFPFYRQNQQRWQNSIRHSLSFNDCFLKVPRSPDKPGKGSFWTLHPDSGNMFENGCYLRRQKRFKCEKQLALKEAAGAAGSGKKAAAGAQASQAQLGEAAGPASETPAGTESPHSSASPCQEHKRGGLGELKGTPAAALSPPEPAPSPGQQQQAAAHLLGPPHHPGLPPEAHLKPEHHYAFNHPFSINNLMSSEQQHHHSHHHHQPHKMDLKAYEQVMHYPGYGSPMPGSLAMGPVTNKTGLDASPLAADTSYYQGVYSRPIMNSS
Summary of the method: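 In transiently transfected human HepG2 cells, promoter-driven reporter mRNA levels after 24 h chemical exposure are determined via RT-PCR with capillary electrophoresis. DMSO serves as baseline for bidirectional fitting.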

[16] = ATG_GATA_CIS: Attagene CIS-FACTORIAL HepG2 Assay for human GATA Binding Protein (AID 2282944); conditions: HepG2 GATA cis-element reporter, Attagene multiplex mRNA; actives raise or lower the signal
Summary of the method: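 Measures endogenous transcription factor-driven reporter mRNA in HepG2 cells transiently carrying cis-regulated constructs. 24 h dosing; RNA via oligo(dT) reverse transcription, PCR, HpaI digestion, capillary electrophoresis; fitted relative to DMSO.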

[17] = target: Bile acid receptor (Homo sapiens) (UniProt Q96RI1); experiment: ATG_IR1_CIS: Attagene CIS-FACTORIAL HepG2 Assay for human Nuclear Receptor Subfamily 1 Group H Member 4 (NR1H4), IR1 submotif (AID 2282946); conditions: IR1 reporter transcription, actives raise or lower the signal
Bile acid receptor (Homo sapiens), sequence (Q96RI1 whole entry, looked up): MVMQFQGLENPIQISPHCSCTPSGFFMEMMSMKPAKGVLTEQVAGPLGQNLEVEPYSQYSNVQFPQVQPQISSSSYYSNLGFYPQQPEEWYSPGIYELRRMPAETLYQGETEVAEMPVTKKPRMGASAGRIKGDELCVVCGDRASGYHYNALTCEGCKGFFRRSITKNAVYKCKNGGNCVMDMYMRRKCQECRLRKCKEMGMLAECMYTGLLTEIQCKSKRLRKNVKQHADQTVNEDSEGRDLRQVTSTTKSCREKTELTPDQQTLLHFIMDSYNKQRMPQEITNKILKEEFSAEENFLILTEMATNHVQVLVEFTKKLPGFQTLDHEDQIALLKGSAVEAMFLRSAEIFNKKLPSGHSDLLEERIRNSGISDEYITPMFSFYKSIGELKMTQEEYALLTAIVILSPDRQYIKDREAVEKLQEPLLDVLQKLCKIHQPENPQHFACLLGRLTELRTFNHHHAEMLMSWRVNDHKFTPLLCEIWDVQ
Summary of the method: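 Readout: reporter transcript levels by RT-PCR with fluorescent capillary electrophoresis, from HepG2 cells transiently transfected with multiplexed cis-regulated reporters and dosed 24 h. Gain- or loss-of-signal fitted versus DMSO negative control.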

[18] = ATG_FoxO_CIS: Attagene CIS-FACTORIAL HepG2 Assay for human Forkhead box O (FoxO) (AID 2282943); conditions: HepG2 Attagene cis-reporter, FoxO element, mRNA; actives raise or lower the signal
Summary of the method: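 24 h chemical exposure, HepG2 with transient cis-MRTU transfection. RNA extraction, oligo(dT) RT, reporter-specific PCR, primer-extension labelling, HpaI digestion, CE fragment analysis; bidirectional fit, DMSO baseline.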

[19] = ATG_GLI_CIS: Attagene CIS-FACTORIAL HepG2 Assay for human Zinc Finger Protein GLI1 (AID 2282945); conditions: HepG2, Attagene cis-factorial reporter mRNA, GLI element; actives raise or lower the signal
Summary of the method: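 HepG2 cells transiently transfected with cis-promoter multiplexed reporter units report endogenous transcription factor activity. After 24 h chemical exposure, reporter mRNA was quantified by RT-PCR, 6-FAM labelling, HpaI digestion and capillary electrophoresis, with bidirectional fitting against DMSO.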

Measured: AC50

C=CC(=O)OCCC(F)(F)C(F)(F)C(F)(F)C(F)(F)C(F)(F)C(F)(F)C(F)(F)C(F)(F)F
active: [7] 15.2 µM | [13] 22.6 µM
not listed: [18] | [19]
inactive: all other assays above

CC1CCC(C(=O)O)CC1 (configuration not stated)
active: [13] 30.5 µM
not listed: [10] | [12] | [16] | [19]
inactive: all other assays above

CC1COCc2cc3c(cc21)C(C)(C)C(C)C3(C)C (configuration not stated)
active: [3] 158 µM | [4] 79.4 µM | [5] 173 µM | [7] 100 µM | [9] 179 µM | [11] 152 µM | [16] 158 µM
not listed: [8]
inactive: all other assays above

Cc1[nH]nc2c1N=C(c1ccccc1Cl)c1cc([N+](=O)[O-])ccc1N2
active: [2] 1.58 µM | [3] 2.67 µM | [4] 0.125 µM | [5] 3.12 µM | [17] 2.08 µM
not listed: [13] | [16]
inactive: all other assays above
